According to PubChem BioAssay AID2551 (National Center for Advancing Translational Sciences (NCATS), 2010):
Out of some 310,000 compounds screened, about 17,000 (5.5%) were called active. A call without a number means that no potency is given here. Inconclusive results (about 11%) are left out. Calls come from the whole dose curve; as a rule, active = well fitted inhibition curve with a large enough effect; inconclusive = small, poorly fitted or top-dose-only effect, or effect the other way; inactive = no such curve, though single readings can be large or run the other way. The full list was thinned out, with actives kept by preference. Where a SMILES comes first, the peptide text is derived from it. [ ]: non-standard residue; d: D form. The star is where a group is joined. ξ: configuration not given here. Cbz = O=C(OCc1ccccc1)*; ξL = CC(C)CC(N)C(=O)O; ξP = O=C(O)C1CCCN1
Note: nearly all actives have a fitted effect of over 60% in size.
Potency is the fitted concentration of half-maximal effect.

Each compound was assayed against Nuclear receptor ROR-gamma (Mus musculus) (UniProt P51450) (assay: qHTS for inhibitors of ROR gamma transcriptional activity). Settings: Drosophila S2 Gal4-RORgamma UAS-luciferase reporter, 20 h; series mostly up to 53.6 µM.
Nuclear receptor ROR-gamma (Mus musculus), sequence (P51450 whole entry, looked up, the tested form may be a part): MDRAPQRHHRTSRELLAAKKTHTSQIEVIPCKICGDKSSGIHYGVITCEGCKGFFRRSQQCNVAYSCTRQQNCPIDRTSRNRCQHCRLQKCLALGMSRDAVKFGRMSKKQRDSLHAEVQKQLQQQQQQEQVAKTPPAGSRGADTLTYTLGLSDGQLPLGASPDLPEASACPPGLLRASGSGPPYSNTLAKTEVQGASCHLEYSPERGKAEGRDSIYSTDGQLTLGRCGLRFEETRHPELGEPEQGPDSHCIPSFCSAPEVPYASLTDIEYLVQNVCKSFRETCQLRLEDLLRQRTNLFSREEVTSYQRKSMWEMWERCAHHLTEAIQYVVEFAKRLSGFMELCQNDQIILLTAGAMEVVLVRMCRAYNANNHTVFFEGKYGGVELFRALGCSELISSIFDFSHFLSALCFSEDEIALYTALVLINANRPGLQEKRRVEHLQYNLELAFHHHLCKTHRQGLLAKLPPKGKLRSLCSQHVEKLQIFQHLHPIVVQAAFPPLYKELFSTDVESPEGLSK
Outline: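 Luminescence from a UAS-regulated Photinus luciferase reporter in stably transfected Drosophila Schneider cells is measured; decreased signal marks ROR gamma inhibition. Fusion expression is induced by 700 uM copper sulfate for 20 hr.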
`C[C@@H]1CC[C@@]2(OC1)O[C@H]1C[C@H]3[C@@H]4CC=C5C[C@@H](O)[C@H](O)C[C@]5(C)C4CC[C@]3(C)[C@H]1[C@@H]2C` (some centres not stated) was tested, and the Potency was “inactive”.
For `Cc1ccc(NC(=O)c2cc(-c3ccc(C)o3)nc3ccccc23)nc1`, the activity change, negative = inhibition was -10.5% [at 0.365 µM] (inactive).
In the case of `CN(C)CCCn1c(=O)n(Cc2ccccc2)c(=O)c2c3c(sc21)CCCCC3`, the Potency is reported as “inactive”.
`CC(=O)c1ccc(OC(=O)N2CCOCC2)cc1` was tested, and the activity change, negative = inhibition was -0.265% [at 1.91 µM] (inactive).
For `CC(=O)Nc1c2c(nn1-c1ccc(C)cc1C)CS(=O)C2` (configuration not stated), the Potency was “inactive”.
For `COc1ccc(C(=O)N2CCCCC2C(=O)Nc2ccc(-n3nc(C)cc3C)cc2)o1` (configuration not stated), the Potency was “inactive”.
With `COc1ccccc1NC(=O)/C=C/C(N)=O` the Potency was 4.47 µM (active).
In the case of `COc1ccc(C(=O)ON=C2c3ccccc3-c3ccccc32)cc1OC`, the Potency is reported as “inactive”.
With `C=CCNC(=O)CCCOc1cccc(C)c1` the Potency was “inactive”.
For `CCOc1ccc(-c2n[nH]c(=S)n2/N=C/c2cc3c(cc2[N+](=O)[O-])OCO3)cc1`, the activity change, negative = inhibition was -47.7% [at 10 µM] (inactive).
For `Cc1ccccc1C(=O)NC(=S)NC1CC1`, the Potency was 14.1 µM (active).
For `COC(=O)c1ccccc1NC(=O)c1ccccc1NS(C)(=O)=O`, the Potency was “inactive”.
For `Oc1ccc(CN2CCN(c3ncccn3)CC2)cc1`, the Potency was “inactive”.
With `Clc1ccc(-c2nnc(-c3ccccc3)nc2N2CCSCC2)cc1` the Potency was “inactive”.
For `Cc1ccccc1N(C(=O)CNC(=O)c1cccs1)C(C(=O)NC1CCCC1)c1ccncc1` (configuration not stated), the Potency was “inactive”.
In the case of `CCOc1ccc(NC(=O)CC(Cc2ccc(Cl)cc2)C(=O)O)cc1` (configuration not stated), the Potency is reported as “inactive”.
For `COc1ccc(-c2cc(=O)oc3cc(OC(C)C(=O)NCC4CCC(C(=O)O)CC4)ccc23)cc1` (configuration not stated), the Potency was “inactive”.
`COc1ccccc1-c1nnc(NC(=O)c2ccc3ncsc3c2)o1` was tested, and the Potency was 0.501 µM (active).
For `CC(C)CC(=O)NC(=S)NCc1ccccc1`, the Potency was 5.01 µM (active).
`O=[N+]([O-])c1cccc2ncccc12` was tested, and the Potency was “inactive”.
`CC(C)CC(NC(=O)C1CCCN1C(=O)[C@@H](C)NC(=O)OCc1ccccc1)C(=O)NCC(N)=O` (some centres not stated) (Cbz-[dA][ξP][ξL]G-NH2) was tested, and the Potency was “inactive”.
With `COc1cccc(OC)c1C(=O)NC(=S)Nc1ccc(N2CCOCC2)c(Cl)c1` the Potency was 8.91 µM (active).
In the case of `NNC(=O)c1ccc(Cl)cc1Cl`, the Potency is reported as “inactive”.
`CC(=O)N1CCC(C(=O)OCc2ccc(Cl)cc2)(c2ccccc2)CC1` was tested, and the Potency was “inactive”.
In the case of `Nc1cc(N)nc(SCc2ccc(Cl)cc2)n1`, the Potency is reported as “inactive”.
In the case of `CCOc1ccc(-n2c(SCC(N)=O)nnc2-c2ccco2)cc1`, the Potency is reported as “inactive”.
In the case of `CCc1nc2nc(C)c(NS(=O)(=O)c3ccc4c(c3)CCCC4)c(=O)n2[nH]1`, the Potency is reported as “inactive”.
`COc1cccc(CNC(=O)c2cccnc2Sc2ccc(Cl)cc2)c1` was tested, and the Potency was “inactive”.
In the case of `O=C(NCc1ccc2c(c1)OCO2)c1ccc2c(c1)C(=O)N(CC1CCCO1)C2=O` (configuration not stated), the Potency is reported as “inactive”.
In the case of `CCCOC(=O)Nc1sc2c(c1C(=O)OCC)CCC2`, the Potency is reported as “inactive”.
For `CC(=O)N1CCSc2ccc(S(=O)(=O)N3CCC(C)CC3)cc21`, the Potency was “inactive”.
`O=C(O)c1ccc(/C=N/NC(=O)c2ccc(Br)cc2)cc1` was tested, and the Potency was “inactive”.
`CCCCC1(C(=O)OCC)NC(c2ccc(O)cc2)C2C(=O)N(c3ccccc3)C(=O)C21` (configuration not stated) was tested, and the Potency was “inactive”.
In the case of `COc1ccc(CN2CN(C3CCCC3)CSC2=S)cc1`, the Potency is reported as 7.94 µM (active).
`Cc1cc(C)nc(N/N=C/c2ccncc2)n1` was tested, and the Potency was “inactive”.
With `C/C(=N/NC(=O)c1ccncc1)c1ccc2c(c1)OCO2` the Potency was “inactive”.
In the case of `COc1ccc(NC2=CC(=S)NC(C)(C)C2)cc1`, the Potency is reported as 7.08 µM (active).
For `COCCNC(=S)N(CCc1c(C)[nH]c2ccc(C)cc12)Cc1cccnc1`, the Potency was “inactive”.
`O=C(CCn1c(=S)[nH]c2cc3c(cc2c1=O)OCO3)NCc1ccc(Cl)cc1` was tested, and the Potency was “inactive”.
In the case of `O=C(CO/N=C/c1ccccc1O)NNC(=O)c1ccccc1Cl`, the Potency is reported as 20 µM (active).
In the case of `COCCCNC(=S)N1CCN(c2nc(-c3cccc(OC)c3)cs2)CC1`, the Potency is reported as “inactive”.
In the case of `CC(=O)c1cccc(OCc2cc(C(=O)NC(C)Cc3cccnc3)no2)c1` (configuration not stated), the Potency is reported as “inactive”.
In the case of `Cc1[nH]nc(-c2ccc(OCc3cnn(-c4ccccc4)c3)cc2O)c1Oc1ccc(Cl)cc1`, the Potency is reported as 2.24 µM (active).
`CCc1ccccc1NC(=O)CSc1nnc(-c2ccncc2)o1` was tested, and the Potency was “inactive”.
`COc1ccccc1/C=C1\SC(=O)N(CCC(=O)N(C)C2CCS(=O)(=O)C2)C1=O` (configuration not stated) was tested, and the Potency was “inactive”.
For `N#Cc1cccc(-c2nc3cnc(N4CCNCC4)nc3n(C3CC3)c2=O)c1`, the Potency was 12.6 µM (active).
`Cc1cccc(OCCC(=O)Nc2cc(S(=O)(=O)N3CCCCC3)ccc2N2CCOCC2)c1` was tested, and the Potency was “inactive”.
`OC(c1ccc(Cl)cc1)C(CN1CCOCC1)c1ccccc1` (configuration not stated) was tested, and the Potency was “inactive”.
For `Cc1cccc(C(=O)Nc2nnc(Cc3c[nH]c4ccccc34)s2)c1`, the Potency was “inactive”.
In the case of `COC(=O)c1ccc(NC(=S)Nc2cccc(C)n2)cc1`, the Potency is reported as 2 µM (active).
`S=c1[nH]nc(-c2ccco2)n1/N=C/c1ccc(Br)s1` was tested, and the Potency was 11.2 µM (active).
`CC1CCN(C(=S)c2cccc(O)c2)CC1` was tested, and the Potency was “inactive”.
With `CC1CCCCN1C(=O)Cn1c(=O)oc2cc(S(=O)(=O)N3CCCCC3)ccc21` (configuration not stated) the Potency was “inactive”.
With `Clc1ccc(C(Cn2ccnc2)OCc2ccsc2Cl)c(Cl)c1` (configuration not stated) the Potency was 12.6 µM (active).
For `Cc1cc(C2=NNC(=Nc3ccc(S(=O)(=O)N4CCOCC4)cc3)SC2)c(C)n1CC1CCCO1` (configuration not stated), the Potency was “inactive”.
For `CC(Sc1nnc(COc2ccccc2)n1-c1ccccc1)C(=O)O` (configuration not stated), the Potency was “inactive”.
For `CC(=O)N1c2ccc(S(=O)(=O)N3CCCC(C(=O)Nc4ccc(C)cc4C)C3)cc2CC1C` (configuration not stated), the Potency was “inactive”.
In the case of `O=C(Nc1ccc([N+](=O)[O-])cc1)OCCc1ccccn1`, the Potency is reported as “inactive”.
With `COc1ccc(CCNC(=O)CCCCCNC(=O)N2CCn3c2nc2ccccc23)cc1OC` the Potency was “inactive”.
With `CCN(CC)c1ccc(C(=O)NNC(=O)CCc2nc3ccccc3c(=O)[nH]2)cc1` the Potency was “inactive”.
For `CC(C)(C)c1ccc(/C=C/C(=O)NCCCn2ccnc2)cc1`, the Potency was “inactive”.
`Cc1ccccc1NC(=O)CCOc1ccccc1` was tested, and the Potency was “inactive”.
In the case of `CCOc1cc2[nH]c(=S)n(CCCN3CCCC3=O)c(=O)c2cc1OCC`, the Potency is reported as “inactive”.
With `CC1(C)Cc2cccc(OCC(=O)NCc3ccccc3)c2O1` the Potency was “inactive”.
`COc1cccc(-c2noc(C3CCCN(C(=O)c4ccc(F)cc4)C3)n2)c1` (configuration not stated) was tested, and the activity change, negative = inhibition was -2.97% [at 1.91 µM] (inactive).
For `COc1cc(SC)ccc1C(=O)Nc1cc(C)ccn1`, the Potency was 6.31 µM (active).
With `O=C(CSCc1ccccc1Cl)NNC(=O)c1ccccc1` the Potency was “inactive”.
In the case of `Cc1ccc(SCCC(=O)NCc2ccccn2)cc1`, the Potency is reported as 8.91 µM (active).
With `CCCNC(=O)c1ccc(N2CCC3(CC2)CC(c2ccc(Cl)cc2)=NO3)c([N+](=O)[O-])c1` the Potency was “inactive”.
With `CC1=C(C(N)=O)C(c2ccc3c(c2)OCO3)n2nc(-c3cccc(C)c3)nc2N1` (configuration not stated) the Potency was 5.62 µM (active).
In the case of `O=C(Nc1ccncc1)c1ccc([N+](=O)[O-])cc1Cl`, the Potency is reported as “inactive”.
`CC(C)C(c1nnnn1C1CCCCC1)N1CCN(C(=O)c2ccco2)CC1` (configuration not stated) was tested, and the Potency was “inactive”.
In the case of `COc1cccc(NS(=O)(=O)c2ccc3[nH]cc(C(=O)NCCCOC(C)C)c(=O)c3c2)c1`, the Potency is reported as “inactive”.
With `O=C(Cc1ccccc1)N1CCN(S(=O)(=O)c2ccc([N+](=O)[O-])cc2)CC1` the Potency was “inactive”.
`COc1cc2c(cc1OC)C(C)N(S(=O)(=O)c1cnc(Cl)c(Cl)c1)CC2` (configuration not stated) was tested, and the Potency was “inactive”.
`Cc1ccccc1N/C(SCc1ccc(Cl)cc1)=C(/C#N)C(N)=O` was tested, and the Potency was “inactive”.
In the case of `Nc1nonc1-n1nnc(C(=O)N/N=C/c2cc(Br)ccc2O)c1CSC1=NCCS1`, the Potency is reported as 3.16 µM (active).
In the case of `O=c1c(-c2ccccc2Cl)c[nH]n1-c1ccccc1`, the Potency is reported as “inactive”.
For `CN(C)C(=O)c1cc(Br)ccc1Cl`, the Potency was “inactive”.
In the case of `COc1cccc(NC(=O)CN2CCN(CC(=O)Nc3ccccc3Cl)CC2)c1`, the Potency is reported as “inactive”.
With `COc1ccccc1CN1CCNC(=O)C1CC(=O)N(C)CC1CCOCC1` (configuration not stated) the Potency was “inactive”.
For `Cn1c(CCc2ccccc2)nnc1SCC(N)=O`, the Potency was “inactive”.
For `CCc1ccccc1NC(=S)N(CCN1CCCCCC1)Cc1ccco1`, the Potency was 17.8 µM (active).
For `O=C(CCCN1C(=O)/C(=C/c2ccccc2)SC1=S)Nc1ccc(O)cc1`, the Potency was 3.98 µM (active).
With `O=C(c1ccc(OC2CCN(C/C=C/c3ccc(F)cc3)CC2)cc1)N1CCCCC1` the Potency was “inactive”.
With `O=C1CSC(c2ccccc2)N1c1nc(-c2ccc(Cl)cc2Cl)cs1` (configuration not stated) the Potency was “inactive”.
With `COc1cc(NC(=O)c2ccccc2)c(OC)cc1NC(=O)Cc1ccccc1` the Potency was “inactive”.
`Cc1cc(NC(=O)c2ccco2)c(=O)n(Cc2c(F)cccc2Cl)c1` was tested, and the Potency was “inactive”.
In the case of `O=C(O)/C=C\C(=O)Nc1ccc(OCc2ccccc2)cc1`, the Potency is reported as “inactive”.
With `COc1ccc(-c2cn[nH]c2-c2ccc(OC)cc2)cc1` the Potency was “inactive”.
With `CC(NC(=O)Cn1cc(C(F)(F)F)cc(Cl)c1=O)c1ccccc1` (configuration not stated) the Potency was “inactive”.
`COc1cc(OC)c(S(=O)(=O)Nc2ccccc2C(=O)O)cc1S(=O)(=O)Nc1ccccc1C(=O)O` was tested, and the Potency was “inactive”.
In the case of `COCCn1c(SCC(=O)N2CCCCCC2)nc2c(c1=O)SCC2`, the Potency is reported as “inactive”.
`O=C(CCc1nnc2ccc(NCc3ccco3)nn12)Nc1cc(F)ccc1F` was tested, and the Potency was “inactive”.
`COc1ccc(C(C)NC(=S)NC2CCCCC2)cc1OC` (configuration not stated) was tested, and the Potency was 11.2 µM (active).
In the case of `CN1CCN(c2ccccc2NC(=O)COc2ccc(C3CCCCC3)cc2)CC1`, the Potency is reported as “inactive”.
With `CCn1c(SCC(=O)Nc2ccc3c(c2)OCCO3)nnc1C(C)C` the Potency was “inactive”.
`CCN(CC)c1ccc(/C=N/Nc2nc(C)cc(=O)[nH]2)cc1` was tested, and the Potency was “inactive”.
With `COC(=O)c1sccc1NC(=S)Nc1ccc(C)cc1` the Potency was “inactive”.
In the case of `CCOc1ccc2[nH]c(=O)c(CN(CCCO)S(=O)(=O)c3ccc(F)cc3)cc2c1`, the Potency is reported as “inactive”.
In the case of `COc1cc(NS(=O)(=O)c2ccc(NC(=S)NC(=O)c3ccc(Br)cc3)cc2)ncn1`, the Potency is reported as “inactive”.
With `Cc1ccc(N2C(=O)S/C(=C/c3cn(C)c4ccccc34)C2=O)cc1` the Potency was “inactive”.
